Results reported in PubChem BioAssay (EPA / NIEHS).
Results filed as inconclusive are left out. Active and inactive are the calls of the source. How the source made its calls: active means hit-call score of the fitted dose curve at least 0.9, where 1 is the maximum; inconclusive means response in the unintended direction; inactive means score below 0.9.

Read-out: alkyl and aryl transferase (GSTA2), GSTA2 (gene 2939)
Test: CLD_GSTA2_24hr: CellzDirect (CLD) Gene Expression Assay for alkyl and aryl transferase (GSTA2) at 24 hours (AID 2283693)
Experimental: CLD_24hr is a cell-based, multiplexed-readout assay that uses hepatocyte, a human liver primary cell, with measurements taken at 24 hours after chemical dosing in a 96-well plate.CLD_GSTA2_24hr is one of 16 assay component(s) measured or calculated from the CLD_24hr assay. It is designed to make measurements of mRNA induction, a form of inducible reporter, as detected with chemiluminescence signals by Quantitative Nuclease Protection Assay (qNPA) technology.Data from the assay component CLD_GSTA2_24hr was analyzed at the endpoint, CLD_GSTA2_24hr, in the positive analysis fitting direction relative to DMSO as the negative control and baseline of activity. Using a type of inducible reporter, gain-of-signal activity can be used to understand changes in the reporter gene as they relate to the gene GSTA2. Furthermore, this assay endpoint can be referred to as a primary readout. To generalize the intended target to other relatable targets, this assay endpoint is annotated to the transferase intended target family, where subfamily is alkyl and aryl transferase.
Human hepatocyte cultures were treated daily for two consecutive days with fresh dosing solutions containing appropriate concentrations of the 320 ToxCast chemicals (chemical identities were blinded to CellzDirect and other ToxCast collaborators), vehicle control (0.2% DMSO), and positive control inducers as summarized in Table 1. Due to the large number of treatment groups and chemicals examined, the ToxCast chemicals were divided into two groups (spanning two independent cultures of hepatocytes from separate donor preparations (Hu778: ToxCast plates 1 and 2; Hu776: ToxCast plates 3 and 4). Each preparation of human hepatocyte cultures was treated with respective vehicle control, medium only control, set of six positive controls/reference chemicals for the five hepatic receptor pathways, and a subset of eight of the ToxCast chemicals (indoxacarb, pyrithiobac-sodium, norflurazon, cyhalofop-butyl, methomyl, thiram, acetochlor, and propiconazole). These replicate data, coupled with internal replicates designed within the blinded ToxCast chemical library, provided additional data to evaluate interindividual differences between hepatocyte preparations and their potential impact on chemical profiles.Cell morphology and integrity were evaluated using phase-contrast microscopy as an indicator of hepatocyte cell health (Tyson & Green, 1987). Cultures for each treatment group (i.e., media, vehicle [0.2% DMSO], positive control inducers [multiple concentrations], and the ToxCast chemicals [multiple concentrations]) were observed and cell morphology was assessed relative to vehicle control cultures at each harvest time point (0, 6, 24, or 48 h). […] Images were evaluated at the conclusion of the study to assess changes in cell integrity and account for the effects of chemical exposure on uncharacteristic changes in concentration-dependent gene expression profiles. The results from these determinations of apparent cytotoxicity were annotated (yes/no) alongside the corresponding qNPA data for reference.At the conclusion of each treatment period, hepatocyte cultures (96-well) were washed with 1 volume of HBSS, lysed by addition of 25 ul ArrayPlate lysis buffer (HTG, Tucson, AZ), and 70 ul/well of Denaturation Oil, denatured by incubation at 95C for 10 min, and frozen at approximately -70C until analysis by nuclease protection assay (qNPA) (Roberts et al., 2007). For qNPA analysis, cell lysates were thawed at 50C for approximately 30 min, qNPA probes were added, and samples were incubated at 95C for 10 min to begin the detection process by denaturing the target RNA, dissociating the duplexes and secondary structure hybridization. At the conclusion of the hybridization period, S1 nuclease reagent was added to each sample to digest all nonprotected nucleotides at 50C for 60-90 min. […]

Compound	outcome
CCCN(CCC)c1c([N+](=O)[O-])cc(C(F)(F)F)c(N)c1[N+](=O)[O-]	inactive
COC(=O)c1ccccc1C(=O)O	inactive
CCCOC(=O)NCCCN(C)C	inactive
Oc1ccc(C(c2ccc(O)cc2)C(Cl)(Cl)Cl)cc1	inactive
COc1nc(C)nc(NC(=O)NS(=O)(=O)c2ccccc2OCCCl)n1	inactive
COc1c(Cl)ccc(Cl)c1C(=O)O	inactive
CCC(O)=C1C(=O)CC(C(=O)O)CC1=O (stereo not given)	inactive
CCSC(=O)N(CC(C)C)CC(C)C	inactive
CCCCOCCOCCOCc1cc2c(cc1CCC)OCO2	inactive
COC(=O)c1ccccc1S(=O)(=O)NC(=O)Nc1nc(OC(F)F)cc(OC(F)F)n1	inactive
CCCCCCC(C)OC(=O)COc1nc(F)c(Cl)c(N)c1Cl (stereo not given)	inactive
COC(=O)c1cccc(C)c1S(=O)(=O)NC(=O)Nc1nc(OCC(F)(F)F)nc(N(C)C)n1	inactive
CCCN(CCC)C(=O)SCC	inactive
CCCCOC(=O)C(C)Oc1ccc(Oc2ccc(C(F)(F)F)cn2)cc1 (stereo not given)	inactive
C=CCOC(Cn1ccnc1)c1ccc(Cl)cc1Cl (stereo not given)	inactive
CCOC(=O)C(C)Oc1ccc(Oc2nc3ccc(Cl)cc3o2)cc1 (stereo not given)	inactive
CCCOC(=O)c1ccc(C(=O)OCCC)nc1	inactive
COC(=O)c1c(Cl)nn(C)c1S(=O)(=O)NC(=O)Nc1nc(OC)cc(OC)n1	inactive
CCCCCOC(=O)COc1cc(N2C(=O)C3=C(CCCC3)C2=O)c(F)cc1Cl	inactive
c1ccc(Nc2ccccc2)cc1	inactive
CCCCC(CC)CN1C(=O)C2C3C=CC(C3)C2C1=O (stereo not given)	inactive
CCC(C)OC(=O)N1CCCCC1CCO (stereo not given)	inactive
O=C(Nc1ccc([N+](=O)[O-])cc1Cl)c1cc(Cl)ccc1O	inactive
Cc1nn(C)c(Oc2ccccc2)c1C=NOCc1ccc(C(=O)OC(C)(C)C)cc1	inactive
CCNc1nc(N)nc(Cl)n1	inactive
CC(C)(c1ccc(O)cc1)c1ccc(O)cc1	inactive
CCOC(=O)C(C)Oc1ccc(Oc2cnc3cc(Cl)ccc3n2)cc1 (stereo not given)	inactive
N#CSCSc1nc2ccccc2s1	inactive
COC(=O)c1ccc(CNS(C)(=O)=O)cc1S(=O)(=O)NC(=O)Nc1nc(OC)cc(OC)n1	inactive
COCCO	inactive
